In the library only some 3.3% were active in any assay of this set; here they are far more common.
Tb PYK inh = blocks Trypanosoma brucei pyruvate kinase | Potency, µM (doses to about 76.8 µM), without a hit: at the highest dose activity, negative = inhibition, usual class: inhibitors | Q57TT1 | 0.12% of 410,000 active | TbPYK enzyme, Kinase-Glo Plus ATP luminescence, 45 min; further: on the % scale 0 is the no-effect control and ±100 the full control effect; nearly all actives have a fitted effect of over 50% in size
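ADP (130 uM final) triggers the TbPYK reaction after compound addition; incubation is 45 min at room temperature. Kinase-Glo Plus is then added and luminescence imaged. Normalized data are fitted to concentration-effect curves.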
Sm TGR inh = S. mansoni TGR enzyme inhibition. AID 485364. Potency, µM (top dose mostly 114 µM), without a hit: at the highest dose activity change, negative = inhibition, hits mostly inhibitors. purified TGR, DTNB reduction, TNB absorbance 405 nm. Q962Y6. 3% of 360,000 active; further: on the % scale 0 is the no-effect control and ±100 the full control effect; nearly all actives have a fitted effect of over 60% in size
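First, TGR (20 nM dispensed) and NADPH were mixed with compound. Second, a 15 min room-temperature incubation followed. Third, further NADPH and then DTNB were added to start the reaction. Finally, TNB absorbance was monitored kinetically.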
SARS PLP yeast = blocks SARS-CoV papain-like protease in a yeast assay. S. cerevisiae expressing SARS-CoV PLpro, growth rescue. Potency, µM (doses to about 32.9 µM), for inactives: at the top dose activity, positive = growth rescue, most hits filed as activators. 0.19% of 330,000 active; calls by dose curve; further: 0% is about no effect; nearly all actives have a fitted effect of over 55% in size
LmPK inhibitor = LmPK (Leishmania mexicana) enzyme inhibition | 0.37% of 290,000 active | Potency, µM (titrated, usually from 57.5 µM), for inactives: at the highest dose activity change, negative = inhibition, actives largely listed as inhibitors | AID 1721 | Q27686 | purified LmPK, Kinase-Glo ATP luminescence, 1 h; further: on the % scale 0 is the no-effect control and ±100 the full control effect
Target sequence (Q27686 whole entry, looked up): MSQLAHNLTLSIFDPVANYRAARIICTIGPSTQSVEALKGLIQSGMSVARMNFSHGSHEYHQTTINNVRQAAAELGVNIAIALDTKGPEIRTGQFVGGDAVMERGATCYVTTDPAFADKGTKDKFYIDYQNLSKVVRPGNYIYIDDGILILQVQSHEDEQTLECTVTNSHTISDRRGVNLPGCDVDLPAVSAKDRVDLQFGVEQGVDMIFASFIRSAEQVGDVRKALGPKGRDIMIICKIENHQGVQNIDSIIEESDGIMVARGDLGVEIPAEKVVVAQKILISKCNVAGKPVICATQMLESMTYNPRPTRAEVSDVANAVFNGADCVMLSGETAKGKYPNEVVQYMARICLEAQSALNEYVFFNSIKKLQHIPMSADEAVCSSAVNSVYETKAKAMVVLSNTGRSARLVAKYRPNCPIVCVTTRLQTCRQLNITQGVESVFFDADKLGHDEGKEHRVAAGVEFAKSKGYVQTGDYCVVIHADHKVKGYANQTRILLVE
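Purified LmPK (0.1 nM) with 0.5 mM PEP and 0.1 mM ADP in imidazole buffer pH 7.2 with MgCl2/KCl, 1 h at room temperature. ATP formed was read by luciferase luminescence and normalized to no-enzyme and uninhibited controls.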
NS1 function inh = blocks influenza NS1 protein function | Potency, µM (titrated, usually from 46.1 µM), without a hit: at the highest dose activity, positive = more growth | 0.4% of 270,000 active; calls by dose curve; further: actives are rising curves; nearly all actives have a fitted effect of over 50% in size
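Growth recovery, yeast-based: influenza A NS1 expressed in S. cerevisiae causes slow growth, and suppressors are detected by OD600. The parent strain without NS1 is used as positive control.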
RE007 growth inh = less growth of the S. pombe RE007 Vpr strain; AID 651644; S. pombe RE007 Vpr strain, BacTiter-Glo ATP luminescence, 24 h; 0.21% of 360,000 active; Potency, µM (doses to about 92.2 µM), inactives show at the top dose activity change, negative = less growth, most hits filed as inhibitors; active means well fitted falling curve with a large enough effect; inconclusive means small, poorly fitted or top-dose-only effect; inactive means no such curve, though single readings can be large or run the other way; further: on the % scale 0 is the no-effect control and ±100 the full control effect; nearly all actives have a fitted effect of over 50% in size
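Fission yeast RE007 carrying one integrated HIV-1 vpr copy, seeded at OD 0.01 in PMG+AL medium with 23 nL pinned compound. Grown 24 h at 30 degrees; viability read by BacTiter-Glo luminescence after 5 min.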
Starred values were filed as active, the others as inactive; u = inconclusive; x = no result shown; [ ] = another dose, or the depositor's remark. Unless noted, the call rests on the fitted dose curve; in most records, active means well fitted curve in the direction sought with a large enough effect; inconclusive means small, poorly fitted or top-dose-only effect, or another doubt; inactive means no such curve, though single readings can be large; an effect the other way counts as inactive or inconclusive. Potency means the concentration at half of the fitted maximal effect.

SMILES | Tb PYK inh | Sm TGR inh | SARS PLP yeast | LmPK inhibitor | NS1 function inh | RE007 growth inh
c1ccc(-c2nc(-c3ccco3)n3ccccc23)cc1 | 3% | 11µM* | -91% | 2% | u | -27%
CCOc1ccccc1CN(CCc1ccc2c(c1)OCO2)Cc1ccc(CC)cc1 | -2% | 7% | x | x | x | x
C[Si](C)(c1ccc(C(=O)O)cc1)c1ccc(C(=O)O)cc1 | x | x | x | x | 5% | x
CN(C)c1ccc(/C=C/c2ccc3ccccc3[n+]2C)cc1 | u | 1% | -89% | 14µM* | -36% | x
OC(c1ccc(F)cc1)(C1CCCCC1)C(CN1CCOCC1)c1ccccc1 (stereo not drawn) | -4% | 89µM* | -3% | 12% | -62% | 1%
CNC(=S)Nc1ccc([N+](=O)[O-])c(C)c1 | -11% | 40µM* | 1% | 3% | x | -12%
Cc1ccc(/C=C2\CC(C)CC3=C2NC(=S)NC3c2ccc(C)cc2)cc1 (stereo not drawn) | -26% | 16µM* | 7% | 5% | 1% | 1%
O=[N+]([O-])CC(=Nc1ccc(Cl)cc1)N/N=C\c1oc(O)c2ccccc12 | 1% | 13µM* | 14% | -5% | 0% | 6%
CS(=O)(=O)c1ccc(C(=O)OCc2nnc(-c3ccc(Cl)cc3)o2)cc1[N+](=O)[O-] | 1% | 2.5µM* | -1% | 7% | -8% | -4%
CC(=O)c1cc(-c2ccccc2)n(CC(=O)N2CCN(C3CCCC3)CC2)c1C | 5% | 40µM* | 0% | 1% | -3% | -8%
CCc1ccn2cc(-c3cc(-c4ccccc4)no3)nc2c1 | -7% | 26% | -4% | 16µM* | -45% | -18%
COc1ccc(-c2noc(CN(C(=O)COc3cc(C)c(Br)c(C)c3)C(C)C)n2)cc1 | -9% | 8% | x | x | x | x
CCCCCCCOC(=O)C[N+](C)(C)CCOC1CC2CCC1(C)C2(C)C (stereo not drawn) | -9% | -3% | -64% | 5% | -13% | 27%
CCOC(=O)N1CCN(C(=O)c2cnn(-c3cccc(F)c3)c2-n2cccc2)CC1 | 3%[15.4 µM] | 5% | x | x | x | x
COc1ccc(NC2=C(c3ccccc3)C(=O)c3ccccc32)cc1Cl | 3% | -4% | x | x | x | x
CN(Cc1cc(C(C)(C)C)cc(Br)c1O)Cc1cc(C(C)(C)C)cc(Br)c1O | x | x | x | x | -15% | x
CCCN(CCC)c1nn2c(=O)c(C(=O)NCc3cc(Br)ccc3OC)cnc2s1 | -1% | 1% | x | x | x | x
Cn1cc(Cl)c(-c2n[nH]c(=S)n2-c2ccc(F)cc2)n1 | u | -7% | 10% | -18% | -2% | 1%
O=C1/C(=C/Nc2ccc3c(c2)OCO3)CCc2ccccc21 | u | u | -30% | 13µM* | -162% | u
COc1ccc(/C=N/Nc2nccnc2Cl)c(OC)c1 | -29% | x | 0% | 10µM* | -2% | -6%
CCOc1ccc(NC(=O)Cn2nc(SC)c(S(=O)(=O)c3ccccc3)c2N)cc1 | -3% | 3% | x | x | x | x
COc1ccc(Nc2ccc(Nc3ccc(OC)cc3)nn2)cc1 | -1% | -7% | 21% | 0% | 14% | -21%
CCOC(=O)c1ccc(NC(=O)CCc2c(C)nc3nc[nH]n3c2=O)cc1 | -8% | 0% | x | x | x | x
Cc1nc(NS(=O)(=O)c2ccccc2)sc1NC(=O)Nc1ccc(Cl)cc1 | 1% | 5.6µM* | -1% | 6% | 9% | -2%
CCOC(=O)CCc1c(C)nc(SCC(=O)O)c(C#N)c1C | 32µM* | 5% | 5% | 26% | -8% | 6%
SMILES | Tb PYK inh | Sm TGR inh | SARS PLP yeast | LmPK inhibitor | NS1 function inh | RE007 growth inh
COc1cc(C2c3c(n[nH]c3C)C(=O)N2c2ccc(Br)cc2)ccc1O (stereo not drawn) | -6% | 4.5µM* | 2% | 10% | 10% | -8%
COc1ccc(O[C@H]2C=C[C@@H](c3ccccc3)O[C@@H]2COC(=O)CC/C(C)=N/O[C@@H](C)CN2CCCCc3nc(C)c(C)cc32)cc1 | x | -26% | -5% | 5% | -13% | x
CN1CCN(C(=O)C2=C[C@H](c3ccc(Br)cc3)C[C@H](OCCCCO)O2)CC1 | -5% | 22µM* | 0% | 3% | -1% | 8%
CCOC(=O)N1CCN(CCC(=O)Nc2ccc(OC)cc2)CC1 | -6% | 1% | 4% | -15% | -3% | -8%
O=C(CC1OC(=O)c2ccccc21)Nc1ccccc1N1CCOCC1 (stereo not drawn) | 4% | -7% | 3% | 3% | 2% | -13%
CCc1ccc2[nH]c(=O)c(C(c3nnnn3CCOC)N3CCN(c4ccccc4)CC3)cc2c1 (stereo not drawn) | -14% | 45µM* | 1% | 4% | -4% | -5%
COc1cc(C(=O)NCc2nc3cccnc3n2Cc2ccc(C)cc2)cc(OC)c1OC | 0% | 5% | x | x | x | x
COC(=O)N1C(=O)[C@@](c2ccccc2)(C2CCCCC2)N1C(=O)OC | 1% | 13µM* | -14% | -8% | -18% | 5%
CCCCCCN(C(=O)CCCCCN1C(=O)NC(c2ccc(C(C)(C)C)cc2)C(C(=O)OCc2ccccc2)=C1C)C(C(=O)NCCCC)c1ccc(OCC(=O)OC)c(C(=O)OC)c1 (stereo not drawn) | x | 1% | 0% | 2% | 8.9µM* | x
C=CCNC(=O)c1ccc(-c2ccc([N+](=O)[O-])cc2)o1 | -13% | 18µM* | 8% | 3% | -24% | -3%
O=c1[nH][nH]c2c(N=Cc3ccccc3O)ccc(F)c12 | -18% | 0.4µM* | -1% | -23% | 6% | 6%
Cc1ccccc1CN1C(=O)c2ccccc2S(=O)(=O)c2ccc(C(=O)OCC3CCCO3)cc21 (stereo not drawn) | -1% | -3% | x | x | x | x
CN1C(=O)CC(N2CCC(c3nc4ccccc4[nH]3)CC2)C1=O (stereo not drawn) | -2% | 89µM* | 2% | 4% | 6% | -16%
CCc1ccc(NCCC(=O)c2ccc(Br)cc2)cc1 | 6% | 13µM* | 18% | 3% | 0% | 4%
Oc1ccc(Cl)cc1C=Nc1cnc2ccccc2c1 | x | x | x | x | 0% | x
O=C(NCCCO)c1ccc2nc(-c3ccco3)c(-c3ccco3)nc2c1 | u | 2.5µM* | 0% | -14% | x | -28%
CC(=O)Nc1ccc(S(=O)(=O)N(C)c2ccccc2)cc1 | 11% | -13%[11.4 µM] | 11% | 5% | -24% | -8%
CCCS(=O)(=O)c1ncc(Cl)c(C(=O)N2CCN(c3ccc(OC)cc3)CC2)n1 | 4% | 11µM* | x | x | x | x
CCCOc1ccc(CNC(=O)c2oc3ccc4c(c3c2C)C(=O)CC(C)(CC)O4)cc1 (stereo not drawn) | 2% | 2% | x | x | x | x
C=CCn1c(SCC(N)=O)nc2scc(-c3ccc(C)o3)c2c1=O | -12% | 18µM* | 1% | -16% | 2% | 9%
